Screening data deposited in PubChem BioAssay by National Center for Advancing Translational Sciences (NCATS).
Hits are enriched below; roughly 14% of the tested compounds scored in any of these assays.
Pf growth 96h: Primary qHTS for delayed death inhibitors of the malarial parasite plastid, 96 hour incubation | P. falciparum luciferase reporter growth, 96 h | 320,000 tested, 6.9% active | AID 504834, 2011 | Potency, µM (series often up to 28.7 µM), most hits filed as inhibitors
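Two-generation exposure (96 h) targets delayed-death phenotype. Reporter parasites carrying integrated firefly luciferase, in red cells at 2% hematocrit and 0.05% parasitemia final, kept at 37 C, 5% CO2; luminescence loss indicates inhibition.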
Marburg entry inh: qHTS for inhibitors of binding or entry into cells for Marburg Virus. Marburg virus pseudotyped entry inhibition, cell reporter. Potency, µM (highest dose often 37.8 µM), usual class: inhibitors. 300,000 tested, 1.8% active; calls by dose curve; tested in HEK293 cells
Pf growth 48h: Primary qHTS for delayed death inhibitors of the malarial parasite plastid, 48 hour incubation | P. falciparum luciferase growth in erythrocytes, 48 h | Potency, µM (titrated, usually from 28.7 µM), hits mostly inhibitors | 310,000 tested, 5.9% active | AID 504832, 2011
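Here the parasites carry a stable luciferase gene and grow inside erythrocytes in Albumax-based RPMI medium with compound for one erythrocytic cycle. Activity is scored as loss of luminescent signal.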
HCMV antiviral: qHTS Assay for inhibitors of the human cytomegalovirus (HCMV). HFF cells, HCMV-luciferase reporter, 72 h; hits give low values. activity change, negative = inhibition, % at 57.5 µM. 410,000 tested, 4.5% active. AID 1259415, 2018; in the data active = activity change below about -60%; inconclusive = no clear call, values can overlap the other calls; inactive = above about -39%
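HFF cells seeded 16 h at 37C, treated with compounds, infected with luciferase-reporter HCMV at MOI 1 PFU/cell; luciferase read at 72 h post infection, normalized to buffer-only and Salinomycin controls.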
HCV inhibitor: qHTS Assay for Inhibitors of Hepatitis C Virus (HCV); Huh7.5.1 HCVcc-Cre infection, luciferase reporter, 44 h; Potency, µM (top dose mostly 41.8 µM), usual class: inhibitors; 340,000 tested, 3.4% active
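Infectious HCVcc-Cre (~0.5 moi) was added to cells just after compound, with cells seeded 4 h earlier at 1,000 per well. Luciferase activity after 44 h culture reported infection; substrate was incubated 15 min at room temperature before reading.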
LASV entry inh: qHTS for Inhibitors of binding or entry into cells for Lassa Virus; AID 540256, 2011; Potency, µM (doses to about 37.9 µM), hits mostly inhibitors; 300,000 tested, 1.2% active; Lassa virus pseudotype entry inhibition, cell reporter; calls by dose curve; tested in HEK293 cells; also: nearly all actives have a fitted effect of over 50% in size
Hits are given with their value; i = inactive; ? = inconclusive; nt = not tested or not shown; [ ] = dose if it differs, or a comment. Unless noted, calls follow the shape of the dose curve; as a rule, active = well fitted inhibition curve with a large enough effect; inconclusive = small, poorly fitted or top-dose-only effect, or another doubt; inactive = no such curve, though single readings can be large or run the other way.

SMILES | Pf growth 96h | Marburg entry inh | Pf growth 48h | HCMV antiviral | HCV inhibitor | LASV entry inh
Cc1nn(C)c(C)c1CNC(=O)c1nn2c(c1Cl)NC(c1cccs1)CC2C(F)(F)F (stereo not drawn) | i | ? | ? | -86 | ? | i
COc1ccc(OCCNC(=O)C(c2ccccc2)c2ccccc2)cc1 | i | ? | 10µM | i | ? | i
CCc1c(C)sc(NC(=O)c2cc(-c3cccc(Cl)c3)on2)c1C#N | nt | i | nt | i | nt | i
Oc1ccc(Nc2nc(-c3ccccc3)nc3ccccc23)cc1 | i | ? | i | nt | 10µM | ?
CCCCn1c(NCCO)nc2ccccc21 | i | nt | i | i | i | nt
CCCNC(=O)C[C@@H]1C[C@@H]2c3cc(NS(=O)(=O)c4ccc(OC)cc4)ccc3O[C@@H]2[C@@H](CO)O1 | nt | nt | nt | i | nt | nt
CCN(CC)P1(=O)OC(c2cc(OC)c(OC)c(OC)c2)=Nc2c1c(C)nn2-c1ccccc1 (stereo not drawn) | nt | i | 10µM | i | i | i
CN1C(=S)SC(/[N+]([O-])=C/c2ccc(Cl)cc2)C1(C)C (stereo not drawn) | i | i | i | -65.2 | i | i
Cc1ccc2cc3c(=O)n(C)cc(C=O)c3nc2c1 | nt | nt | nt | i | i | nt
O=C1[C@H]2[C@@H](c3ccc(Cl)cc3)N3C(=O)N(c4cccc(F)c4)C(=O)[C@@]3(Cc3ccc(Cl)cc3)[C@H]2C(=O)N1C1CCCCC1 | ? | nt | ? | nt | i | nt
COc1ccc(N2C(c3ccsc3)=Cc3cc4c(cc3C2c2c[nH]c3ccccc23)OCO4)cc1 (stereo not drawn) | nt | nt | nt | -95 | nt | nt
CCOC(=O)C1=C(c2ccccc2)NC(=O)NC1c1ccc(O)c(OCC)c1 (stereo not drawn) | i | i | i | i | i | i
O=C(Sc1n[nH]c(=O)[nH]c1=O)c1ccccc1 | nt | i | nt | i | i | i
Cc1cccc(OCCCN2CCOCC2)c1C | 6.6µM | nt | i | i | i | nt
CCOc1ccc(CCn2c(-c3ccco3)nc3ccccc3c2=O)cc1OCC | ? | 2.3µM | nt | -76 | 7.1µM | 6.5µM
COC(=O)C1=C(C)N(C)C(C)=C(C(=O)OC)C1c1ccc(F)c(Br)c1 | i | ? | 9.28µM | i | i | i
Cc1ccc(C(C)NC(=S)NC2CCCCC2)c(C)c1 (stereo not drawn) | 5.22µM | nt | 10.4µM | -77.7 | ? | nt
c1nc(NCCN2CCOCC2)c2c3c(sc2n1)CCCCC3 | ? | i | i | i | i | i
N#Cc1cnn(-c2cc(Cl)ccc2Cl)c1N | nt | nt | nt | i | nt | nt
Cc1cccc(NC(=O)CCCN=C2NS(=O)(=O)c3ccccc32)c1C | ? | nt | ? | i | i | nt
C=CCN1C(=O)/C(=C\c2ccco2)C(C(=O)OC)=C1C | i | i | i | i | ? | i
COc1ccc(-c2nc(C)ncc2-c2ccccc2)c(O)c1 | ? | nt | ? | i | i | nt
Cc1ccccc1C(O)(Cc1ccccc1)C1CN2CCC1CC2 (stereo not drawn) | 10.4µM | ? | nt | i | ? | ?
CN(Cc1ccccc1)C(=O)CC(c1ccccc1)c1cc(Cl)ccc1O (stereo not drawn) | 10µM | i | ? | i | i | ?
COc1ccc(C(O)c2nc3ccccc3s2)cc1 (stereo not drawn) | i | i | i | nt | nt | nt
SMILES | Pf growth 96h | Marburg entry inh | Pf growth 48h | HCMV antiviral | HCV inhibitor | LASV entry inh
CC(=O)Nc1cccc(N2C(=O)CC(N3CCC(C(=O)N4CCCCC4)CC3)C2=O)c1 (stereo not drawn) | nt | i | i | i | i | i
Cn1cc(C(C[N+](=O)[O-])c2ccccc2)c2ccccc21 (stereo not drawn) | i | nt | ? | i | ? | nt
CCCc1cc(=O)oc2cc(O[C@@H]3O[C@H](CO)[C@@H](O)[C@H](O)[C@H]3O)ccc12 | i | i | i | ? | i | nt
CCN(CC)S(=O)(=O)c1ccc(C)c(NC(=S)N2CCN(C/C=C/c3ccccc3)CC2)c1 | ? | nt | ? | ? | 8.9µM | nt
COC(=O)[C@@H](NC(=O)N(C1CCCCC1)C1CCCCC1)C(C)C | 1.7µM | i | i | i | i | i
COc1ccc(C2CC(c3cccs3)=NN2S(C)(=O)=O)cc1OC (stereo not drawn) | i | i | i | i | ? | i
O=C(CN1C(=O)c2ccccc2S1(=O)=O)NC(Nc1ccccc1F)C(Cl)(Cl)Cl (stereo not drawn) | i | i | i | -104.7 | i | i
O=C(/C=C/c1ccccc1)CC(=O)c1ccccc1O | ? | i | i | i | 11.2µM | i
O=C1[C@H]2[C@@H](c3ccc(Cl)cc3)N3C(=O)N(c4cccc(Cl)c4)C(=O)[C@@]3(Cc3ccc(Cl)cc3)[C@H]2C(=O)N1C1CCCCC1 | ? | nt | 2.6µM | i | i | nt
O=C(Cc1ccc(Cl)cc1)Nc1cccnc1Cl | nt | nt | nt | i | nt | nt
CN(Cc1ccccc1)C(=O)COC(=O)c1ccccc1NS(=O)(=O)c1cccc(N)c1 | i | i | ? | i | i | i
CCCOc1ccc(C(=O)N2CCN(c3ccc(NC(=O)CC)cc3Cl)CC2)cc1 | i | i | 6.6µM | i | ? | ?
Nc1ccc(N2CCN(c3ncc(C(F)(F)F)cc3Cl)CC2)c(C(F)(F)F)c1 | nt | i | nt | -104 | nt | i
COc1cc2c(cc1OC)C(c1cccs1)N(C(=S)NC(C)C)CC2 (stereo not drawn) | ? | i | 2.6µM | i | ? | ?
CCOC(=O)N1CCc2c(sc3nc(SC(C)C)n(N)c(=O)c23)C1 | 11.7µM | ? | ? | i | i | i
COc1ccc(-c2noc(CNC(=O)c3cc(OC)c(OC)c(OC)c3)n2)cc1 | nt | ? | nt | i | nt | i
COC(=O)CSc1ncc2c(n1)-c1ccccc1N(Cc1cccc(F)c1)S2(=O)=O | nt | nt | nt | i | nt | ?
CCOC(=O)C1(Cc2ccccc2Cl)CCN(C(=O)c2cc(C)on2)CC1 | ? | nt | i | i | i | nt
Cc1ccc(C2CCN(C(=O)Nc3ccc(C)c(C)c3)C2)cc1 (stereo not drawn) | nt | nt | nt | ? | nt | i
C[C@@H]1CC=C[C@@H]2[C@H]1C(=O)N(Cc1ccccc1)[C@H]2c1cccc(C#Cc2ccccc2)c1 | nt | nt | nt | i | i[8.37 µM] | nt
CCCCCC(=O)Nc1cc(S(=O)(=O)O)cc2cc(S(=O)(=O)O)cc(O)c12 | nt | ? | nt | -77.5 | i | i
CCCCNC(=O)c1c(N)n(/N=C/c2ccccn2)c2nc3ccccc3nc12 | 1.5µM | nt | i | nt | nt | nt
COc1ccc(N2CCN(CC(=O)Nc3ccccc3C(=O)NCc3ccccc3)CC2)cc1 | ? | nt | 13µM | i | ? | nt
COC(=O)CN1C(=O)CSc2ccc(S(=O)(=O)Nc3c(C)cc(C)cc3C)cc21 | nt | nt | nt | i | nt | i
Cc1cccc(C)c1NC(=O)CCCSc1nnc(-c2ccc(Cl)cc2)n1-c1ccccc1 | ? | ? | i | -80 | ? | ?
COc1ccc(NC(=O)c2ccccc2Cl)cc1NC(=O)CN1CCOCC1 | i | i | ? | i | i | i
C[C@@H]1CCCCO[C@@H](CN(C)CC2CCCCC2)[C@@H](C)CN([C@H](C)CO)C(=O)c2cc(NS(=O)(=O)c3ccc(Cl)cc3)ccc2O1 | nt | nt | nt | -102 | nt | nt
